# Experimental data reported in PubChem BioAssay (NCATS).
# Inconclusive results are not listed. The source made the active and inactive calls. Unless noted, calls follow the shape of the full dose curve.
# Columns and labels:
# [1] = biological target: Bile acid receptor (Homo sapiens) (UniProt Q96RI1); test: qHTS assay for small molecule agonists of farnesoid X receptor signaling (AID 588527); conditions: HEK293T FXR-UAS-bla, beta-lactamase ratio, 16 h; stronger effect = higher value;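 also: 0% = vehicle basal and 100% = reference agonist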
# In short: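 Read-out: beta-lactamase reporter fluorescence with CCF4 substrate in GeneBLAzer FXR-UAS-bla HEK293T cells, after 16 h compound exposure at 37 C. Response scaled between DMSO basal (0%) and chenodeoxycholic acid at 100 uM (100%).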
# [2] = biological target: Glucocorticoid receptor (Homo sapiens) (UniProt P04150); test: qHTS assay for small molecule antagonists of glucocorticoid receptor signaling (AID 588533; active = well fitted inhibition curve with a large enough effect in the signal ratio, with a control signal flat, not every such curve was filed as active; the % refers to the signal ratio;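 also: cells stimulated with 2 nM dexamethasone as agonist; % is scaled to controls: 0 for no effect and ±100 for the full control effect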); conditions: HeLa MMTV-bla, GRE beta-lactamase ratio, antagonist mode, 18 h; series mostly up to 76.8 µM
# In short: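 Antagonist-mode qHTS: compound titrations added to GRE-bla HeLa cells, then dexamethasone 2 nM final; 18 h, 37 C. CCF4 FRET fluorescence normalized to dexamethasone and DMSO; IC50 from Hill fit.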
# [3] = qHTS assay for small molecule antagonists of peroxisome proliferator-activated receptor delta signaling (AID 588535); conditions: HEK293T PPARd-UAS-bla, beta-lactamase FRET ratio, 18 h; 460 nm channel;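 also: cells co-treated with a PPAR-delta agonist as stimulator during compound exposure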
# In short: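 Fluorescence from CCF4-loaded GeneBLAzer PPAR-delta-UAS-bla HEK293T cells (2 hrs RT loading) quantified reporter inhibition after an 18 hr, 37 C compound exposure across a titration.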
# Chain of Glucocorticoid receptor (Homo sapiens) (P04150 whole entry, looked up): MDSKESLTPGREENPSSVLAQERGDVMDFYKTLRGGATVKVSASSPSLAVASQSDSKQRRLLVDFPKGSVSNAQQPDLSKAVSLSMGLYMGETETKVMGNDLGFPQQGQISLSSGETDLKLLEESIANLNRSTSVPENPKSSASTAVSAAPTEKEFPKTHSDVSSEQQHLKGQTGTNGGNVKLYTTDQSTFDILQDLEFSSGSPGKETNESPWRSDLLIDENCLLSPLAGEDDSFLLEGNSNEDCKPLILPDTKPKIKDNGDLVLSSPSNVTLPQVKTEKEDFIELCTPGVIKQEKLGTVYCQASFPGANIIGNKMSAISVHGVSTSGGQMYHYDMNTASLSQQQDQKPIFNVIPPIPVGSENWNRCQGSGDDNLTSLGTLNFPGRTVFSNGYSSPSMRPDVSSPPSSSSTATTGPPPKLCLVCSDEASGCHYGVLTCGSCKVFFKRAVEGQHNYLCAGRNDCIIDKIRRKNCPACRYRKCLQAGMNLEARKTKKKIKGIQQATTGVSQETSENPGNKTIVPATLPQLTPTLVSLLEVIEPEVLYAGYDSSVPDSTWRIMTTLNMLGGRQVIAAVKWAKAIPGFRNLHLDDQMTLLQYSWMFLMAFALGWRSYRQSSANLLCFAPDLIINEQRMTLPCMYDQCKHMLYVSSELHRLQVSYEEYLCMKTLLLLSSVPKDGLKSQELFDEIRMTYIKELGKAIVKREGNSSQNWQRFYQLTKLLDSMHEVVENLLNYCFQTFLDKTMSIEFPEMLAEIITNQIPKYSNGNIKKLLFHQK
# Chain of Bile acid receptor (Homo sapiens) (Q96RI1 whole entry, looked up): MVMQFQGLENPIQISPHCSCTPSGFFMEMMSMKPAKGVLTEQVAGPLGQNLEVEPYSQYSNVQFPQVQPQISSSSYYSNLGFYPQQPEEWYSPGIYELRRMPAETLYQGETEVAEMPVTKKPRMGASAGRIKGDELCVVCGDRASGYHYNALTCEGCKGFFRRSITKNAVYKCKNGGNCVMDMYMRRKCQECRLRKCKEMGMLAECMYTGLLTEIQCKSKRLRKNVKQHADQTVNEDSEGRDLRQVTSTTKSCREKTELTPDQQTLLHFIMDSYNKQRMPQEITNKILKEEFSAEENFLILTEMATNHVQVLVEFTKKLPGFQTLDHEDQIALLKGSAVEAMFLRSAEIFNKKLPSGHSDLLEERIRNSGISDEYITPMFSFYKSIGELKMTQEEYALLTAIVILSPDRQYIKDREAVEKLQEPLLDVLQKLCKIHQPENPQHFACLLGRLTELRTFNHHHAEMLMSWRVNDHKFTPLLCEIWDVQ
structure (smiles),measurement,setting,value
CCCCOC(=O)c1ccc(O)cc1,activation,[1],2.27% (inactive)
Nc1ccccc1,Potency,[2],inactive
same,max response,[3],1.43%
CCCC(C)(COC(N)=O)COC(N)=O,Potency,[2],inactive
same,max response,[3],-25.1%
O=C1c2ccccc2C(=O)c2ccccc21,max response,[3],36.9%
Oc1ccc(Cl)cc1,max response,[3],-18.6%
